# Shown are actives, neighbours in structure and some others; about 1.6% of the full set was active somewhere.
# UBC9 SUMO inh – inhibitors of in vitro SUMOylation cascade, primary screen, biochemical, HTRF, uHTS; actives 0.36% (n = 290,000); inhibition, % at 35 µM; HTRF SUMOylation assay, SAE1/SAE2 + UBC9; AID 2006, 2009; SUMO-conjugating enzyme UBC9 (Homo sapiens), P63279; in the data active means inhibition above about 50%, passing the limit was not always enough
# Casp6 inh – human caspase-6 inhibitors, primary screen, biochemical, VEID-R110 fluorescence, single point, set 2. P55212. AID 686996, 2013. actives 0.53% (n = 350,000). inhibition, % at 12.5 µM. purified caspase-6, Z-VEID-R110 cleavage fluorescence;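 active means mean inhibition across replicates at least about 35%, with every replicate also reaching that limit, limit read from the data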;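 further: 0% = median of neutral control wells and 100% = no fluorescence left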
# NSD2 inh – NSD2 histone methyltransferase inhibitors, primary screen, biochemical, AlphaScreen, single concentration, set 2 | Histone-lysine N-methyltransferase NSD2 (Homo sapiens), O96028 | NSD2 peptide methylation, 120 min | inhibition, % at 12.5 µM | actives 0.54% (n = 310,000) | AID 743445, 2014; in the data active means inhibition above about 50%
# Target sequence (O96028 whole entry, looked up): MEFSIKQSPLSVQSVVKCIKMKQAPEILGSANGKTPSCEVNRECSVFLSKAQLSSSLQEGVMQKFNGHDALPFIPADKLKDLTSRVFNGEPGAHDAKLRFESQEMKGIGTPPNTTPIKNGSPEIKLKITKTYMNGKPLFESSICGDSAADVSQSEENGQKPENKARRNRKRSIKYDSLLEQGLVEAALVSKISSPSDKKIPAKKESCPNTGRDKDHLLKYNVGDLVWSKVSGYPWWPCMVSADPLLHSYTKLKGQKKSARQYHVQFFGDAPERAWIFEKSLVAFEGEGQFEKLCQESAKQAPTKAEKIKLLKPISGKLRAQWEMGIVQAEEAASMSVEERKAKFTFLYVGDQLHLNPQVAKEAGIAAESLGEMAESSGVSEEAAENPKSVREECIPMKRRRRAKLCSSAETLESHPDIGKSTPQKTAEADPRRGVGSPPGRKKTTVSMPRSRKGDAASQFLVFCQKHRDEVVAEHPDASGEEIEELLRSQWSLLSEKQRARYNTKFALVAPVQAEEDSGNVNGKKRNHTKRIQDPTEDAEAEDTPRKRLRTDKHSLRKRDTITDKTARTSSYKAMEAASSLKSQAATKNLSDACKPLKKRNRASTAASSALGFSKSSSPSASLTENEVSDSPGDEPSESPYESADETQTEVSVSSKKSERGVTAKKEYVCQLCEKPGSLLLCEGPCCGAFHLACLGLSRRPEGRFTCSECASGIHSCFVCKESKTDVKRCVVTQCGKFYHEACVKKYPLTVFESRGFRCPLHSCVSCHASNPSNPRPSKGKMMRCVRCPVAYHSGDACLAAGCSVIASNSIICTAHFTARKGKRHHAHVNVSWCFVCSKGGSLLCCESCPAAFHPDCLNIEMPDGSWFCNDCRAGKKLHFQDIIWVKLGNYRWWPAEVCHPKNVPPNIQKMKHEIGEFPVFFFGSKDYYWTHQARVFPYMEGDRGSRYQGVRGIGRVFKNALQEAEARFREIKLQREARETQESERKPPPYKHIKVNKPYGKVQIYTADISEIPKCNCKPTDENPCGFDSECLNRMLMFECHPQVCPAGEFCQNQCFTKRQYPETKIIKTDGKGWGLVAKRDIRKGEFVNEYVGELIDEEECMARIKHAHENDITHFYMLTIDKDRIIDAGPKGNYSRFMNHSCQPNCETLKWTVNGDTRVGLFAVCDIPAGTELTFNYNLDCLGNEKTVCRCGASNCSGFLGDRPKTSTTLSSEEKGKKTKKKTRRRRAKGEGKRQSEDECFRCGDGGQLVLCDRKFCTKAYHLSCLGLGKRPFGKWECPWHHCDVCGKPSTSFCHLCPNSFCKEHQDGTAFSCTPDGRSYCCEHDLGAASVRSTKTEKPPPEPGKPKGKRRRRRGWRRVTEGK
# SIRT5 block – SIRT5 desuccinylase inhibitors, primary screen, biochemical, fluorescence imaging, single point, set 5; NAD-dependent protein deacylase sirtuin-5, mitochondrial (Homo sapiens), Q9NXA8; Purified SirT5, succinyl-peptide AMC, trypsin-coupled fluorescence; inhibition, % at 15 µM; actives 1.1% (n = 330,000); AID 652115, 2013; in the data active means inhibition above about 15%
# Numbers without * were called inactive; . = no result shown.
SMILES,UBC9 SUMO inh,Casp6 inh,NSD2 inh,SIRT5 block
Cc1noc(C)c1S(=O)(=O)Nc1ccc2c(c1)CC(=O)N([C@H](C)CO)C[C@H](C)[C@H](CN(C)Cc1ccc(-c3ccccc3)cc1)O2,.,1,.,15*
C[C@@H]1CN([C@H](C)CO)C(=O)CCCn2nncc2CO[C@H]1CN(C)C(=O)Nc1cccc2ccccc12,.,10,.,76*
COCC(=O)Nc1ccc2c(c1)OC[C@@H](C)N(Cc1cc(F)ccc1F)C[C@@H](C)[C@@H](OC)CN(C)C2=O,.,0,.,3
COCCN(C(=O)c1cc2c(s1)CCC2)c1c(N)n(CC(C)C)c(=O)[nH]c1=O,.,52*,1,-3
Cc1cc(/C=N/NC(=O)C(O)(c2ccccc2)c2ccccc2)c(C)n1-c1cccc(C(=O)O)c1,15,43*,.,11
O=C(O)C[C@@H]1C=C[C@@H](NC(=O)c2ccccc2F)[C@H](CO)O1,.,-1,.,0
C[C@@H]1CN([C@H](C)CO)S(=O)(=O)c2ccc(C#CC3CCCCC3)cc2O[C@@H]1CN(C)Cc1cccnc1,.,0,.,99*
CO[C@@H]1CN(C)C(=O)c2ccc(NC(=O)C3CC3)cc2OC[C@@H](C)N(C(=O)c2ccccc2F)C[C@H]1C,.,-1,.,12
C[C@@H]1CN([C@@H](C)CO)C(=O)c2cc(NC(=O)Nc3ccc(C(F)(F)F)cc3)ccc2O[C@@H]1CN(C)C(=O)NC1CCCCC1,.,3,.,-1
O=S(=O)(c1ccc(F)cc1)N1CCCCN2[C@H](C1)[C@H](c1ccc(-c3ccccc3F)cc1)[C@@H]2CO,.,-1,.,17*
N#Cc1ccsc1NC(=O)CSc1nncs1,.,5,2,15
COc1ccc(-c2ccc3c(c2)[C@@H]2[C@@H](CCN2S(=O)(=O)c2ccc(F)cc2)[C@H](CO)N3C)cc1,.,1,.,16*
Cc1ccc(S(=O)(=O)Nc2ccc3c(c2)C(=O)N([C@@H](C)CO)C[C@H](C)[C@H](CN(C)Cc2ccc(C(F)(F)F)cc2)OCCCC[C@H](C)O3)cc1,.,-1,.,15*
Cc1nn(CC(N)=O)c(=O)c2ccccc12,16,.,0,.
C[C@H]1CN([C@@H](C)CO)C(=O)c2cccc(NS(C)(=O)=O)c2O[C@@H]1CN(C)Cc1ccc2c(c1)OCO2,.,-6,.,1
CN(C)Cc1cn(CC[C@@H]2CC[C@@H](NS(=O)(=O)c3ccccc3)[C@H](CO)O2)nn1,.,1,.,-2
COc1ccc(NC(=O)Nc2ccc3c(c2)C(=O)N([C@H](C)CO)C[C@@H](C)[C@@H](CN(C)Cc2ccc(Cl)c(Cl)c2)O3)cc1,.,3,.,3
Cc1cc(C)cc(NC(=S)N(CCCN2CCN(C)CC2)Cc2cccs2)c1,-8,-4,2,-1
COc1ccc(C(=O)OCCN2CCCCC2)cc1,-2,-4,13,25*
Cc1ccc(NS(=O)(=O)c2ccc3c(c2)N(C)CCO3)cc1,4,0,7,22*
CCn1c(CCc2ccccc2)n[nH]c1=S,-1,-3,1,.
COc1ccc(NC(=O)N(C)C[C@H]2Oc3cc(C#CCC(C)C)ccc3S(=O)(=O)N([C@H](C)CO)C[C@@H]2C)cc1,.,-1,.,26*
Cc1ccc(S(=O)(=O)c2cc3c(=O)n4ccccc4nc3n(Cc3ccco3)c2=N)cc1C,61,.,2,.
Cc1ccc(S(=O)(=O)N(C)C[C@@H]2OCCCC[C@@H](C)Oc3ccc(NS(=O)(=O)c4ccccc4)cc3C(=O)N([C@@H](C)CO)C[C@@H]2C)cc1,.,2,.,21*
COc1ccc(Nc2cc3n(c(=O)n2)CCc2cc(OC)c(OC)cc2-3)cc1,15,4,3,0
SMILES,UBC9 SUMO inh,Casp6 inh,NSD2 inh,SIRT5 block
C[C@@H]1CN([C@@H](C)CO)C(=O)c2cccc(NS(=O)(=O)c3cccs3)c2O[C@@H]1CN(C)S(=O)(=O)c1ccccc1,.,37*,.,-5
O=C(O)C[C@H]1CC[C@H](NC(=O)c2ccncc2)[C@H](CO)O1,.,-1,.,-1
Cc1cccnc1NC(=O)CSc1ncnc2sc(C)c(C)c12,.,0,-5,-1
Cc1ccccc1-c1nc(CS(=O)(=O)CC(=O)NCCN2CCCC2)c(C)o1,11,36*,.,-2
CCCN1C[C@H](C)[C@H](OC)CN(C)C(=O)c2cc(NC(=O)c3ccc(F)cc3)ccc2OC[C@H]1C,.,0,.,16*
CC(C)c1cc(=O)oc2c3c4c(cc12)CCCN4CCC3,32,.,5,.
Cc1cc(/C=N/Nc2ccc([N+](=O)[O-])cn2)c(C)n1-c1ccccc1,32,.,-1,.
O=C(COc1cccc(-n2cnnn2)c1)N1CCOCC1,24,.,-2,.
Cc1ccc(/C=C/C(=O)c2ccccc(=O)c2O)c(C)c1,17,39*,48,.
N#C/C(=C/c1ccc(O)c(O)c1)c1nc2ccccc2[nH]1,-12,34,67*,2
CC(C)=NNc1cc([N+](=O)[O-])cc2c1C(=O)N(C)S2=O (configuration not stated),8,40*,10,-7
C[C@H]1CN([C@@H](C)CO)C(=O)c2cc(NC(=O)Cn3cnnn3)ccc2O[C@@H]1CN(C)S(=O)(=O)c1ccc(F)cc1,.,2,.,31*
CC(=O)Nc1ccc(NC(=O)c2sc3nc4n(c(=O)c3c2C)CCCCC4)cc1,10,1,0,17*
COc1ccc(CN(C)C[C@@H]2Oc3ccc(NC(=O)NC4CCCCC4)cc3CC(=O)N([C@@H](C)CO)C[C@H]2C)cc1,.,-3,.,7
Cc1ccc(-c2ccc([C@H]3[C@H](CO)N4CCCCN(S(=O)(=O)c5cccc(C)c5)C[C@@H]34)cc2)cc1,.,-3,.,2
Cc1ccc(S(=O)(=O)/N=C2/C=C(Sc3ncn[nH]3)C(=O)c3ccccc32)c(C)c1,96*,.,.,.
C[C@H](CO)N1C[C@H](C)[C@@H](CN(C)Cc2ccc(Cl)c(Cl)c2)Oc2ccc(NC(=O)c3ccncc3)cc2CC1=O,.,0,.,17*
C[C@H]1CN([C@@H](C)CO)S(=O)(=O)c2ccc(C#CC3CCCC3)cc2O[C@H]1CN(C)Cc1cccnc1,.,1,.,9
S=c1[nH]c2ncccc2o1,8,3,12,0
Cc1ccc(C(=O)Nc2nnc(CC(=O)N/N=C/c3ccc(O)c(O)c3)s2)cc1,.,10,6,3
COc1ccc(NC(=O)Nc2ccc3c(c2)C(=O)N([C@H](C)CO)C[C@@H](C)[C@@H](CN(C)S(=O)(=O)c2cccs2)O3)cc1,.,0,.,5
